Reference: PubChem BioAssay

How the values were obtained:
[1] = tested on: Botulinum neurotoxin type F light chain protease (Clostridium botulinum); assay: Clostridium botulinum type F light chain protease inhibitors, microsphere substrate cleavage, validation (AID 588459); conditions: multiplex microsphere protease substrate cleavage assay, flow cytometry; at 10 µM; hits give high values
[2] = target: Botulinum neurotoxin type A (Clostridium botulinum) (UniProt P0DPI0); assay: BoNT/A light chain protease inhibitors, biochemical, multiplex microsphere flow cytometry, validation set (AID 588460); conditions: at 10 µM, hits give high values
[3] = target: Lethal factor (Bacillus anthracis) (UniProt P15917); assay: Bacillus anthracis lethal factor inhibition, microsphere flow cytometry protease assay, validation at 10 µM (AID 588461); conditions: multiplex microsphere protease cleavage assay, hits give high values

Measured: inhibition

c1cc2c(cc1C1CCCCC1)c1c3n2CCN=C3CCC1
inactive: [1] 0.7% | [2] -0.3% | [3] -11.8%

Oc1[nH]c2ccccc2c1C1=NCCCC1
inactive: [1] 3.8% | [2] -0.1% | [3] -8.7%

O=C(c1ccc([N+](=O)[O-])cc1)N1CCSC1c1ccccc1Cl (configuration not stated)
inactive: [1] -3.8% | [2] -0.1% | [3] -1.3%

CC(=O)/C=C/c1ccc(C)o1
inactive: [1] 3.8% | [2] 0.9% | [3] 3%

Cc1ccnc(NS(=O)(=O)c2ccc(N)cc2)n1
inactive: [1] 5.2% | [2] -0.3% | [3] -1.5%

CO[C@@]1(NC(=O)Cc2cccs2)C(=O)N2C(C(=O)O)=C(COC(N)=O)CS[C@@H]21
inactive: [1] -1.9% | [2] 1.4% | [3] -10%

CC(=O)N1c2ccccc2C(C)=CC1(C)C
inactive: [1] 2.3% | [2] -0.7% | [3] -8.5%

Cc1ccc(C2CC(=O)C(C=NCCN3CCN(C(=S)Nc4ccccc4)CC3)=C(O)C2)cc1 (configuration not stated)
inactive: [1] -0.8% | [2] 0.1% | [3] 5.4%

CCC[C@@H]1C[C@@H](C(=O)N[C@H]([C@@H](C)O)[C@H]2O[C@H](SC)[C@H](O)[C@@H](O)C2O)N(C)C1 (some centres not stated)
inactive: [1] 3.2% | [2] -1.6% | [3] 0.6%

OC12CCCCC1C(c1ccc3c(c1)OCO3)N(Cc1cccc(F)c1)CC2 (configuration not stated)
inactive: [1] -0.1% | [2] -1.3% | [3] -2.8%

Cc1cc(C(=O)NC(CC(C)C)C(=O)O)cc(C)c1[N+](=O)[O-] (configuration not stated)
inactive: [1] -4.1% | [2] -0.3% | [3] -5.7%

CC(C)Oc1ccc2c(=O)c(-c3ccccc3)coc2c1
inactive: [1] 4.4% | [2] 1.4% | [3] 6.8%

O=C(COc1ccc2c(-c3ccccc3)cc(=O)oc2c1)NCc1cccs1
inactive: [1] -0.2% | [2] -0.1% | [3] -6%

Nc1c(C(=O)c2ccccc2)oc2ccccc12
inactive: [1] 1.8% | [2] 1% | [3] -7.3%

CC(=O)N1CCn2c3c(c4cc(C)ccc42)CCCC31 (configuration not stated)
inactive: [1] 3.1% | [2] -0.3% | [3] -2.3%

COc1ccc2cc(C(=O)OC(C)C)sc(=O)c2c1OC
inactive: [1] 0% | [2] 1.8% | [3] -5.8%

O=C(O)Cc1ccc(-c2ccccc2)cc1
inactive: [1] 0.5% | [2] -1.2% | [3] 0.5%

COc1cc(C(=O)NCCCCCC(=O)O)cc(OC)c1OC
inactive: [1] 1.3% | [2] -0.4% | [3] -13.3%

CCc1cc(C(N)=S)ccn1
inactive: [1] 1.9% | [2] 0.9% | [3] -2.7%

COc1c(C=O)c(CCN(C)C(=O)c2ccc(F)cc2)cc2c1OCO2
inactive: [1] 3% | [2] -1.5% | [3] -4.4%

CC(C)(C)C(=O)NCCCNc1ccc([N+](=O)[O-])cc1
inactive: [1] -0.6% | [2] -0.3% | [3] 3.3%

CCOc1ccc(C(=O)NC(C)C2COc3ccccc3O2)cc1 (configuration not stated)
inactive: [1] -6.8% | [2] -0.6% | [3] -4.7%

COc1ccc(S(N)(=O)=O)cc1C(N)=O
inactive: [1] 1.6% | [2] 0.4% | [3] -0.3%

COc1ccccc1C(CC(=O)Nc1ccccc1C)c1ccc(OC(C)C)cc1 (configuration not stated)
inactive: [1] -0.1% | [2] -0.8% | [3] -7.4%

CC(=O)O[C@]1(C(C)=O)CC[C@H]2[C@@H]3C=C(C)C4=CC(=O)CC[C@]4(C)[C@H]3CC[C@@]21C
inactive: [1] 2% | [2] 1.2% | [3] -4.2%

COc1cc2cc(C(=O)O)[nH]c2c(OC)c1OC
inactive: [1] 0.5% | [2] -0.4% | [3] -3.8%

O=C(Cc1ccccc1[N+](=O)[O-])NCc1ccncc1
inactive: [1] -3.6% | [2] 0.9% | [3] -5.4%

COc1cc(OC)cc(C(=O)N[C@@H](CCSC)c2nc3ccccc3[nH]2)c1
inactive: [1] 0.7% | [2] 0.8% | [3] -0.7%

O=C(NCc1ccc2c(c1)OCO2)c1ccc2c(c1)OCCO2
inactive: [1] 2% | [2] 0.7% | [3] -0.5%

C(=C\c1ccccc1)/CN1CCN(C(c2ccccc2)c2ccccc2)CC1
inactive: [1] -0.8% | [2] -1.7% | [3] -9.2%

CC(C)Cc1ccc(C(C)C(=O)Nc2ccc(O)cc2)cc1 (configuration not stated)
inactive: [1] -3.6% | [2] -1.3% | [3] -6.8%

COc1ccc(C(Cl)=C(c2ccc(OC)cc2)c2ccc(OC)cc2)cc1
inactive: [1] 1.5% | [2] -0.6% | [3] -1.1%

Nc1nc2c(nc(SCc3ccccc3Br)n2C2OC(CO)C(O)C2O)c(=O)[nH]1 (configuration not stated)
inactive: [1] -2.6% | [2] -1.9% | [3] -1.1%

FC(F)(F)c1ccc(-c2noc(CN3CCCN(C4CCCCC4)CC3)n2)cc1
inactive: [1] -2% | [2] -1.4% | [3] -7%

COc1cc2c(cc1OC)C(c1cc3ccccc3oc1=O)=NC(C)(C)C2
inactive: [1] 0.9% | [2] 0% | [3] 0%

COc1cccc(CC(=O)NCC2COc3ccccc3O2)c1OC (configuration not stated)
inactive: [1] -2.4% | [2] 0.4% | [3] 0.6%

CC12CC(c3ccccc3O1)C(C(=O)N1CCOCC1)C(=O)N2 (configuration not stated)
inactive: [1] 2.8% | [2] 0% | [3] -4.8%

Nc1nc2ccc(OC(F)(F)F)cc2s1
inactive: [1] 0.4% | [2] -0.1% | [3] 1.8%

NC(=O)N1c2ccccc2CC(=O)c2ccccc21
inactive: [1] -1.1% | [2] 0.3% | [3] 0.4%

CC(=O)c1ccc(CCCCCCCCCC(=O)O)s1
inactive: [1] 1.9% | [2] 0.3% | [3] -1%

CC(C)c1ccccc1OCCNC(=S)NC(=O)c1cccnc1
inactive: [1] 4.3% | [2] 1.6% | [3] 2.6%

N/C(=N\OC(=O)/C=C/c1ccccc1)c1ccc(Br)cc1
inactive: [1] -3.1% | [2] -0.1% | [3] 2.5%

CCCCOC(=O)c1ccc(N)cc1
inactive: [1] 3.6% | [2] -1.1% | [3] 2.2%

COCC1CCCN(Cc2cn[nH]c2-c2cc3ccccc3o2)C1 (configuration not stated)
inactive: [1] -0.1% | [2] -1.5% | [3] -3.9%

O=C(O)c1ccc(N2C(=O)/C(=C\c3ccccc3)N=C2c2ccccc2)cc1
inactive: [1] 1% | [2] -1.6% | [3] 4.4%

COc1cccc(N2C(=O)[C@H]3C(C(=O)c4cnccn4)=NN[C@H]3C2=O)c1
inactive: [1] 3% | [2] -0.2% | [3] 4.8%

CCC(=O)Oc1ccc(C(=O)Nc2ccc([N+](=O)[O-])cc2)cc1
inactive: [1] 2.3% | [2] -0.2% | [3] -3.6%

OCC(O)CN1CCN(c2ccccc2)CC1 (configuration not stated)
inactive: [1] 1.1% | [2] 0.8% | [3] -2.7%

CCN(CC)CCNC(=O)c1cc(Cl)c(N)cc1OC
inactive: [1] -1.3% | [2] -0.2% | [3] 0%

CCN(CC)CCN1C(=O)C(=O)/C(=C(/O)c2c(C)[nH]c(C(=O)OC)c2C)C1c1cccnc1 (configuration not stated)
inactive: [1] -1.7% | [2] -0.9% | [3] -4.4%

CCC(CO)NCCNC(CC)CO (configuration not stated)
inactive: [1] 0.2% | [2] 1.5% | [3] -0.2%

CNCCC=C1c2ccccc2CCc2ccccc21
inactive: [1] -4.9% | [2] 0.2% | [3] -5.8%

Cc1ccc(C2CC(c3cccs3)=NN2C(=O)c2ccco2)o1 (configuration not stated)
inactive: [1] -0.5% | [2] -0.5% | [3] 1.3%

CC(C)CC(=O)NC(NC(=O)CC(C)C)c1cccc([N+](=O)[O-])c1
inactive: [1] 1.7% | [2] -0.3% | [3] 3.9%

COc1ccc(C2C3CCCCC3(O)CCN2C(=O)c2cccs2)cc1 (configuration not stated)
inactive: [1] 2.8% | [2] 2.1% | [3] 5.5%

Cc1nc(NC(CC(C)C)C(=O)O)c2nc(C)oc2n1 (configuration not stated)
inactive: [1] 1.1% | [2] 1.1% | [3] -5.4%

COc1ccc(/C=C(/C#N)c2cccnc2)cc1OC
inactive: [1] -0.3% | [2] 1% | [3] -7.4%

CC1CCCC(C)N1NC(=O)c1ccc(Cl)c(S(N)(=O)=O)c1 (configuration not stated)
inactive: [1] -0.2% | [2] 0.8% | [3] 5.8%

COc1ccc2[nH]c3c(c2c1)CCNC3C1CC=C(C)CC1 (configuration not stated)
inactive: [1] -1.7% | [2] 0.2% | [3] 3.8%

O=C(NCc1ccc(N2CCCC2=O)cc1)c1ccc(F)cc1
inactive: [1] 5.2% | [2] -0.6% | [3] -3.8%

CCOc1ccc(OCCSc2nc3ccccc3[nH]2)cc1
inactive: [1] -6.7% | [2] -1.3% | [3] -1.8%

Cc1nc2ccccn2c(=O)c1CCN1CCC(C(=O)c2ccc(F)cc2)CC1
inactive: [1] 1.5% | [2] 0.8% | [3] -0.4%

COc1ccc(N2C(=O)[C@@H]3[C@H](C2=O)[C@H]2c4ccccc4C=CN2[C@@H]3C(C)=O)cc1
inactive: [1] -2.1% | [2] -0.4% | [3] -16.8%

O=C(OCCN1CCCC1)C1(c2ccccc2)CCCC1
inactive: [1] -3.9% | [2] -2.9% | [3] 2.6%
